Tests used:
Test in all cases: PBM binding z-score (relative to random genomic background probes); higher = stronger binding; sequences stand for … in GC…GCGATTGACAGCGTAGAATGAAGG
[1] = tested on: PPARg:RXRa DBDmut IVT, anti-RXR (DBD mutation: RXRa K156A/R161A, NR concentration 270 nM, RXRa partner concentration 90 nM)
Method in brief: (§1)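 Custom Agilent 4×180K protein-binding microarrays carried double-stranded probes. Their 34-nt variable regions held direct-repeat seeds, single-nucleotide variants, half-site ablations and random human genomic background sequences. Arrays were incubated 1 h with ligand-free nuclear receptor dimers in PBS pH 7.4, 2% milk, 0.02% Triton X-100, 1 mM DTT, 0.2 mg/mL BSA and 0.4 mg/ml salmon testes DNA. Antibodies against each partner (one per run) detected binding, and scanned fluorescence was regression-normalized. Binding z-scores use random background probes as reference.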

[2] = tested on: PPARg:RXRa IVT, anti-PPARg (NR concentration 270 nM, RXRa partner concentration 90 nM)
Method in brief: as §1

[3] = tested on: PPARg DBDmut:RXRa IVT, anti-PPARg (DBD mutation: PPARg1 K132A/R137A, NR concentration 270 nM, RXRa partner concentration 90 nM)
Method in brief: as §1

[4] = tested on: PPARg DBDmut IVT, anti-PPARg (DBD mutation: PPARg1 K132A/R137A, NR concentration 270 nM)
Method in brief: as §1

[5] = tested on: PPARg homodimer (NR concentration 180 nM)
Method in brief: as §1

[6] = tested on: PXR:RXRa (NR concentration 270 nM, RXRa partner concentration 90 nM)
Method in brief: as §1

[7] = tested on: PXR homodimer (NR concentration 270 nM)
Method in brief: as §1

[8] = tested on: RARa:RXR (NR concentration 270 nM, RXRa partner concentration 90 nM)
Method in brief: as §1

[9] = tested on: RARa homodimer (NR concentration 270 nM)
Method in brief: as §1

[10] = tested on: RARb:RXRa (NR concentration 270 nM, RXRa partner concentration 90 nM)
Method in brief: as §1

[11] = tested on: RARb homodimer (NR concentration 270 nM)
Method in brief: as §1

[12] = tested on: RARg:RXRa (NR concentration 270 nM, RXRa partner concentration 90 nM)
Method in brief: as §1

[13] = tested on: RARg homodimer (NR concentration 270 nM)
Method in brief: as §1

[14] = tested on: RXRa DBDmut IVT, anti-RXR (DBD mutation: RXRa K156A/R161A, NR concentration 90 nM)
Method in brief: as §1

[15] = tested on: RXRa homodimer (NR concentration 180 nM)
Method in brief: as §1

[16] = tested on: THRa:RXRa (NR concentration 90 nM, RXRa partner concentration 90 nM)
Method in brief: as §1

[17] = tested on: THRa homodimer (NR concentration 90 nM)
Method in brief: as §1

[18] = tested on: VDR homodimer (NR concentration 270 nM)
Method in brief: as §1

| Sequence | PBM binding z-score [1] | PBM binding z-score [2] | PBM binding z-score [3] | PBM binding z-score [4] | PBM binding z-score [5] | PBM binding z-score [6] | PBM binding z-score [7] | PBM binding z-score [8] | PBM binding z-score [9] | PBM binding z-score [10] | PBM binding z-score [11] | PBM binding z-score [12] | PBM binding z-score [13] | PBM binding z-score [14] | PBM binding z-score [15] | PBM binding z-score [16] | PBM binding z-score [17] | PBM binding z-score [18] |
| --- | --- | --- | --- | --- | --- | --- | --- | --- | --- | --- | --- | --- | --- | --- | --- | --- | --- | --- |
| TCTGCTAGGTCAGTTGGACAGCTAACGAGCTGCC | 2.28 | 2.83 | 0.449 | 0.399 | -0.587 | -0.183 | -1.13 | -0.205 | -1.3 | 3.26 | 1.99 | 2.24 | 3.47 | 0.472 | 0.621 | 1.12 | -0.399 | -0.808 |
| CGTCAAAGTTCAGCTAAGGTAACGTAAAGCACGC | 0.23 | 1.25 | 0.517 | -0.309 | 1.44 | 4 | 1.56 | 3.29 | 1.13 | 4.65 | 3.8 | 4.28 | 5.29 | 3.46 | 3.15 | 5.46 | 2.11 | 1.84 |
| GCTATTAGTTGGAAGGGCAACCGAATGATTCTCG | -0.166 | -0.0839 | -0.592 | -0.456 | 0.324 | -0.247 | -0.0418 | -0.059 | 0.846 | 1.06 | 0.941 | 0.317 | 0.522 | 0.581 | 0.0792 | -0.126 | -0.242 | -0.28 |
| ACTCGGAGGCCAAAGGTCAGAGCTACGCCAGTGA | 1 | 4.07 | 0.0532 | -0.392 | 6.38 | 4.9 | -0.00137 | 6.59 | 1.38 | 4.53 | 4.54 | 6.25 | 4.8 | 0.776 | 6.62 | 3.06 | -0.031 | 0.616 |
| AGAATGAGGTTATTATGATCAGGGAATTGCGGTC | 3.67 | 2.89 | 1.32 | 0.834 | 0.53 | 1.11 | 0.371 | 1.34 | 0.69 | 1.24 | 0.795 | 1.07 | 0.882 | 2.21 | 1.7 | 2.21 | 1.08 | 1.41 |
| ATGTCTAGGTAAAAGTTCAGTGAATCCCGAGGAT | 1.33 | 3.13 | 0.931 | 0.765 | 1.17 | 1.87 | 1.49 | 1.77 | 0.698 | 2.39 | 2.32 | 1.91 | 1.91 | 0.508 | 1.57 | 1.11 | 0.0268 | 0.949 |
| TAGCCTAGGTCATTGGGCCAGAATAGTACGCATC | 2.63 | 3.68 | -0.385 | -0.0458 | 1.41 | 1.51 | -0.537 | 2.26 | 0.079 | 3.53 | 2.6 | 4.03 | 4.07 | 1.58 | 2.8 | 2.66 | 0.586 | 1.12 |
| TCTTGTAGATCAAAGGCTAAGAAAGCCGAAGCCT | 1.65 | 1.23 | 0.137 | 0.157 | -0.136 | -0.183 | -0.625 | 0.0326 | -0.389 | 0.153 | -0.521 | -0.216 | -0.29 | 0.467 | 0.315 | -0.446 | -0.464 | -0.345 |
| TCTAGTTGGTCAAAGGTCACTCACTCGAAATGCG | 3.67 | 6.11 | 2.62 | 1.66 | 4.97 | 5.78 | 1.56 | 7.3 | 3.14 | 4.93 | 4.78 | 6.5 | 6 | 2.11 | 7.54 | 3.86 | 2.1 | 3.03 |
| TCATATAGGTAAACAGGTGAATGTCCGTAAGTTA | 4.88 | 4.45 | 1.34 | 1.04 | 1.16 | 0.702 | 0.0773 | 1.09 | 0.858 | 0.708 | 0.605 | 0.347 | 0.272 | 1.27 | 1.03 | 0.567 | 0.511 | 0.283 |
| CTCGAAAGGTCGGTTGAGGTAAGTATACGGATAA | -0.106 | 0.306 | -0.141 | 0.138 | 0.476 | 2.45 | 0.12 | 1.54 | -0.0404 | 2.64 | 1.72 | 2.37 | 2.35 | 0.522 | 1.83 | 4.54 | 0.648 | 0.257 |
| TCTGGTAGATCAACAGGAGGTTAAGAAAGATCGA | 0.912 | 0.0177 | 0.166 | -0.137 | 0.335 | 0.736 | -0.172 | 1.06 | -0.145 | 0.269 | 0.385 | 0.66 | 0.298 | 0.299 | 0.827 | 0.849 | -0.374 | 0.00452 |
| CCGTACGGGTCACTGACAGGTTATAGCATTTGGA | 1.03 | 2.52 | -0.133 | -0.747 | 1.58 | 3.74 | -0.0858 | 4.79 | 0.0778 | 4 | 3.2 | 6.14 | 4.89 | 1.07 | 5.53 | 2.97 | -0.108 | 0.766 |
| CCTAGTTGTTCAAGGTCACACACGCTATAGGTAC | 1.86 | 2.8 | 2.46 | 1.22 | 4.99 | 4.73 | 3.83 | 5 | 4.94 | 4.12 | 4.25 | 4.69 | 4.87 | 2.65 | 4.92 | 4.3 | 4.9 | 4.98 |
| CCACACAGGTGAGAAGGTAACTCAGCCTCGATTA | 1.42 | 0.872 | -0.137 | -0.56 | 1.35 | 0.0866 | 0.0622 | 0.524 | 0.47 | 0.709 | 0.713 | 0.766 | 0.648 | 0.395 | 0.675 | 0.428 | 0.324 | -0.221 |
| TTACCAACGTGAAAGGTCGTTGATGCACGCCTTG | 0.0227 | 1.04 | 0.702 | -0.158 | 1.27 | 2.14 | 0.445 | 2.24 | 0.296 | 1.66 | 1.63 | 1.54 | 0.872 | 0.467 | 2.73 | 1.35 | -0.282 | 1.13 |

Source: the supplement of paper PMC6555819
